The source of these data is ChEMBL document CHEMBL2218924, “A broad activity screen in support of a chemogenomic map for kinase signalling research and drug discovery” (Biochem J, 2013).

In general, residual activity refers to the signal under treatment as a percentage of the control signal.

Assay [1] concerns the target Platelet-derived growth factor receptor alpha (Homo sapiens) (UniProt P16234). To be noted: at 1 µM.
Assay [2] shares this target. To be noted: at 10 µM.
Assay [3] has as its target Platelet-derived growth factor receptor beta (Homo sapiens) (UniProt P09619). As to conditions: at 1 µM.
The target is the same in assay [4]. As to conditions: at 10 µM.
Assay [5] addresses T1, 3-phosphoinositide-dependent protein kinase 1 (Homo sapiens) (UniProt O15530).
T1 sequence (whole entry): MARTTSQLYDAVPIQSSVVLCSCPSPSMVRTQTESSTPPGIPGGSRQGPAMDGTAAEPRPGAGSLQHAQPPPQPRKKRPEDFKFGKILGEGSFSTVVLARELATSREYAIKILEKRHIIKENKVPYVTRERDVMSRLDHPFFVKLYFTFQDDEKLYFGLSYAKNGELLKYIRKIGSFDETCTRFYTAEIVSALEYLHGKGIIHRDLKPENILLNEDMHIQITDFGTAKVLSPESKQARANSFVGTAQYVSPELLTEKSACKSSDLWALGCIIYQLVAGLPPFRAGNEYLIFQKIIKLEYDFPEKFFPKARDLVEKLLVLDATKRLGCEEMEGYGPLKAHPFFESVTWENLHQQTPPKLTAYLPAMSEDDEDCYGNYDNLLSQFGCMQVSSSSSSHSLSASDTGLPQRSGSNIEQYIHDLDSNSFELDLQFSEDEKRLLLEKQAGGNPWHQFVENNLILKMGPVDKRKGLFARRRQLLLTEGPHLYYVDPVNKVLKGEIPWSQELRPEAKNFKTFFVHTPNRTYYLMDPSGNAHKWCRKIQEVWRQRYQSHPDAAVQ
As to conditions: at 1 µM.

The target of assay [6] is T1, 3-phosphoinositide-dependent protein kinase 1 (Homo sapiens). As to conditions: at 10 µM.
For assay [7], the target named is cAMP-dependent protein kinase catalytic subunit alpha (Homo sapiens) (UniProt P17612). To be noted: at 1 µM.
The target is the same in assay [8]. As to conditions: at 10 µM.
Assay [9] concerns the target RAC-gamma serine/threonine-protein kinase (Homo sapiens) (UniProt Q9Y243). To be noted: at 1 µM.
For assay [10] the target is unchanged. To be noted: at 10 µM.

Chain of RAC-gamma serine/threonine-protein kinase (Homo sapiens) (Q9Y243 whole entry): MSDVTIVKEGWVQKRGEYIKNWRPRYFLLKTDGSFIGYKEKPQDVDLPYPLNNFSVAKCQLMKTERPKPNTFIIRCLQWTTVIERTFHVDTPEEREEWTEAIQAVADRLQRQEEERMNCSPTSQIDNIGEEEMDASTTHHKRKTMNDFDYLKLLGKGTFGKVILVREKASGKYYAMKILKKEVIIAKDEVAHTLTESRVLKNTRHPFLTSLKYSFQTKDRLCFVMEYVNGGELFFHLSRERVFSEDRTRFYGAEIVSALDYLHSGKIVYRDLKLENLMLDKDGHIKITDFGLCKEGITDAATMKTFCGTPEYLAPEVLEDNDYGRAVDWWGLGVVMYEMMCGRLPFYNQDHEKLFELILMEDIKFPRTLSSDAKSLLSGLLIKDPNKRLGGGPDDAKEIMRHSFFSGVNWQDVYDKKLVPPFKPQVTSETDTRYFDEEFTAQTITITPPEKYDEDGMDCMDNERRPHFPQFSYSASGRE
Chain of Platelet-derived growth factor receptor beta (Homo sapiens) (P09619 whole entry): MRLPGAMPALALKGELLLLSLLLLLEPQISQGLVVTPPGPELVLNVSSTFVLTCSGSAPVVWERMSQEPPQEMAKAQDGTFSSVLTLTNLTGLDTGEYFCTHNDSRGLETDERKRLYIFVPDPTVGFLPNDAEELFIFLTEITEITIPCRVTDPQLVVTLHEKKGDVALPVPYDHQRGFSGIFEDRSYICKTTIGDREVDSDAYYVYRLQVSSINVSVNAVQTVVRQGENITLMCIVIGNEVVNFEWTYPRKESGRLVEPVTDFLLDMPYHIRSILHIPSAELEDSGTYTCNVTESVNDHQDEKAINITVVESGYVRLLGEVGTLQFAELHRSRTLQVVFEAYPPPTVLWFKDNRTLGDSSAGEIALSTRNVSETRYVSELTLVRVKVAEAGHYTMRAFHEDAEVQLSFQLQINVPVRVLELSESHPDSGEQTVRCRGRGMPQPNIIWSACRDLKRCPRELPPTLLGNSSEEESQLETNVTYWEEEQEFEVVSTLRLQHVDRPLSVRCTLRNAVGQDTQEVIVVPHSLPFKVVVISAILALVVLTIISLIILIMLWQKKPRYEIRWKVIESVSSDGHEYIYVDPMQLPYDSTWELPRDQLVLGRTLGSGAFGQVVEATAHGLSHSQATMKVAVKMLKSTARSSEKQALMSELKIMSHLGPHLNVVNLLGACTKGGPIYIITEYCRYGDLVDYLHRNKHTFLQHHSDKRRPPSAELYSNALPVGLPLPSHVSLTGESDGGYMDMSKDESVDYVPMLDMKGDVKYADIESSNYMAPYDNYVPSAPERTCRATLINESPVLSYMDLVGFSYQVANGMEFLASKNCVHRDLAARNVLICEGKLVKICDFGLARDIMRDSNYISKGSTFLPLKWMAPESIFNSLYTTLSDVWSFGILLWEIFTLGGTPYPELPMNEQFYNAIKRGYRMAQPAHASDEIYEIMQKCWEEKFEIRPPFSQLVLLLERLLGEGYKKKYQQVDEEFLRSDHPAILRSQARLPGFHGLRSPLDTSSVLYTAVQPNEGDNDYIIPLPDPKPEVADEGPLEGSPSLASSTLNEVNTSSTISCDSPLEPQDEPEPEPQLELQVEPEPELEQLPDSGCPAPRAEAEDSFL
Chain of Platelet-derived growth factor receptor alpha (Homo sapiens) (P16234 whole entry): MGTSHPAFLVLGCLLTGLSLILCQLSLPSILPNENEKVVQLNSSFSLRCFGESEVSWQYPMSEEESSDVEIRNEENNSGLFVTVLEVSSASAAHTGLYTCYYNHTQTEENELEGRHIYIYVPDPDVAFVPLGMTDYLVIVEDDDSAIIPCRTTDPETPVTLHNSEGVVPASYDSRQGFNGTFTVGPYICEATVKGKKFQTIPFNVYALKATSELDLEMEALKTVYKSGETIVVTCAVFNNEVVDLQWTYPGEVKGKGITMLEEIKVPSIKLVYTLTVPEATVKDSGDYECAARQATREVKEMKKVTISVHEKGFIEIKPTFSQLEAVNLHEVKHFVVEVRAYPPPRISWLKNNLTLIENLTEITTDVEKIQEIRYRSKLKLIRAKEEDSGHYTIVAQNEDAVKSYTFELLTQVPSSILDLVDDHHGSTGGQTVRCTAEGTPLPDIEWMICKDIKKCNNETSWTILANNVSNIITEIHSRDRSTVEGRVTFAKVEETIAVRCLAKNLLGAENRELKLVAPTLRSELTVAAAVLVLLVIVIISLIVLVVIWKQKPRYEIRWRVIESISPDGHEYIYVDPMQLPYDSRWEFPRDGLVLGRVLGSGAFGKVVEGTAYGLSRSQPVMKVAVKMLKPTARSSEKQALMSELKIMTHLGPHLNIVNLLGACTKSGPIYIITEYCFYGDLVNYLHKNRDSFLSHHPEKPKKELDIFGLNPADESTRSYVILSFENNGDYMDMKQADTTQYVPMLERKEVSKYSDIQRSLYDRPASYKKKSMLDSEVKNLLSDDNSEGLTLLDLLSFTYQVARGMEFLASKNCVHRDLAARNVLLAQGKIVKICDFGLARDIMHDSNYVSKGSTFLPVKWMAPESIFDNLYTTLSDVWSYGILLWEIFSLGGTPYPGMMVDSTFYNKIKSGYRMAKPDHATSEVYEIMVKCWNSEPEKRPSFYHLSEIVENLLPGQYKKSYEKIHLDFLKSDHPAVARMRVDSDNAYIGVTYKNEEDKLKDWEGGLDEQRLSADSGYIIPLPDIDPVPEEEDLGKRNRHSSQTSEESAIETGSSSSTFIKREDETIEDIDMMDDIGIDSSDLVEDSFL

Consider `COc1ccc(CNc2nc(N(CCO)CCO)nc3c2ncn3C(C)C)cc1`, for which the residual activity in assay [1] amounted to 101%; in [2] it was 102%; in assay [3], 93%; in assay [4], 100%; in [5] it was 100%; in assay [6] it was 100%. In addition, the residual activity in [7] was determined as 93%; in assay [8], 85%; in [9] it was 72%; in assay [10] it was 69%.
Take `CC#CC(=O)Nc1cc2c(Nc3ccc(F)c(Cl)c3)ncnc2cn1`: the residual activity in assay [1] was found to be 113%; in assay [2] it was 42%; in [3], 105%; in [4], 86%; in assay [5] it was 102%; in [6] it was 100%. For the same molecule, the residual activity in assay [7] is 99%; in assay [8], 77%; in assay [9], 93%; in [10] it was 91%.
Turning to `Oc1ccc(Nc2nc(-c3ccc(Cl)cc3)cs2)cc1`, the residual activity in assay [1] was 87%; in assay [2] it was 83%; in assay [3] it was 117%; in assay [4], 137%; in assay [5] it was 115%; in assay [6], 102%. In addition, the residual activity in assay [7] came out at 100%; in assay [8], 129%; in assay [9], 123%; in assay [10], 104%.
Take `N#CC(C#N)=C(N)/C(C#N)=C/c1ccc(O)cc1`: the residual activity worked out at 119% in [1], 99% in assay [3], 82% in [7] and 63% in assay [8].
In the case of `COc1ccc(C(=O)Nc2sc3c(c2C(N)=O)CCCC3)cc1OC`, the residual activity in [1] stood at 87%; in assay [2] it was 86%; in assay [3], 89%; in assay [4], 97%; in [5], 95%; in assay [6], 96%. The residual activity in [7] stood at 97%; in assay [8], 95%; in [9] it was 102%; in assay [10] it was 87%.
As to `c1ccc(-c2n[nH]c3c2oc2ccccc23)cc1`, the residual activity in assay [1] was found to be 33%; in assay [2], 5%; in [7] it was 70%; in assay [9], 90%.
In the case of `CCN(CC)C(=O)c1ccc(Nc2nc(OCC3CCCCC3)c3nc[nH]c3n2)cc1`, the residual activity in assay [1] was determined as 65%; in [2], 18%; in assay [3] it was 63%; in assay [4], 14%; in [5] it was 20%; in assay [6], 3%. The residual activity was 80% in assay [7], 52% in assay [8] and 40% in assay [10].
Turning to `Cc1cc2ncc(-c3ccccc3)nc2cc1C`, the residual activity is 99% in assay [3]; 96% in [4]; 86% in assay [7]; 75% in [8]; 90% in [9]; 87% in assay [10].
For `CC(=O)c1ccc(N2CCOCC2)cc1O`, the residual activity is 107% in assay [2]; 112% in [3]; 105% in assay [4]; 87% in [7]; 96% in [8]; 106% in [9]. The residual activity in assay [10] worked out at 104%.
For `O=C1NC(=O)/C(=C/c2ccc3c(c2)OC(F)(F)O3)S1`, the residual activity amounted to 127% in assay [1]; 113% in assay [2]; 108% in assay [3]; 116% in assay [4]; 108% in assay [5]; 106% in [6]. Also, the residual activity turned out to be 102% in assay [7], 74% in assay [8], 97% in assay [9] and 83% in assay [10].
On to `N#CCCc1ccc2c(c1)-c1[nH]c3ccc([N+](=O)[O-])cc3c1CC(=O)N2`, for which the residual activity in assay [5] stood at 17%; in assay [6], 6%.
As for `COc1ccc(S(=O)(=O)N(CCO)c2ccccc2CN(C)C/C=C/c2ccc(Cl)cc2)cc1`, the residual activity in [1] was determined as 109%; in assay [2] it was 95%; in [3] it was 109%; in assay [4] it was 104%; in [5], 119%; in assay [6], 114%. The figures for the residual activity in assay [7], in [9] and in assay [10] were 105%, 104% and 56%, respectively.
Consider `CNc1cc2c(Nc3cccc(Br)c3)ncnc2cn1`, for which the residual activity in [1] was found to be 122%; in [2], 107%; in assay [3], 109%; in assay [4], 113%; in assay [5], 100%; in assay [6] it was 64%. Moreover, the residual activity in assay [7] worked out at 102%; in assay [8], 98%; in assay [9] it was 104%; in [10] it was 93%.
On to `CN(C)c1ccc(/C=C2\C(=O)Nc3ccccc32)cc1`, for which the residual activity amounted to 79% in assay [1]; 14% in assay [2]; 101% in assay [3]; 30% in assay [4]; 114% in [5]; 92% in assay [6]. Moreover, the residual activity in [7] was determined as 89%; in assay [8], 86%; in [9], 96%; in assay [10], 100%.
For `O=C(O)c1ccc2c3c1cccc3c(=O)n1c3ccccc3nc21`, the residual activity in assay [1] turned out to be 113%; in assay [2], 114%; in [4] it was 108%; in [5], 108%; in [6], 82%; in assay [7], 73%. In addition, the results for the residual activity in assay [8], in assay [9] and in assay [10] were 89%, 102% and 82%, respectively.
On to `Cc1cccc(-c2[nH]c(C(C)(C)C)nc2-c2ccc3c(c2)OCO3)n1`, for which the residual activity came out at 87% in assay [7] and 91% in assay [8].
As to `COc1cc2ncc(-c3ccccc3)nc2cc1OC`, the residual activity in assay [1] is 84%; in assay [2] it was 27%; in assay [3], 97%; in assay [4] it was 73%; in assay [7], 99%; in [8], 74%.
For `Cc1ccc(NC2=CC(=O)c3sc(C)nc3C2=O)cc1`, the residual activity in assay [1] was 104%; in assay [2], 112%; in assay [3], 93%; in assay [4] it was 92%; in assay [5], 99%; in [6] it was 102%. Further, the residual activity in assay [7] was 102%; in assay [8], 106%; in [9] it was 91%; in [10], 89%.
With `Cc1ccc(S(=O)(=O)/C=C/C#N)cc1`, the residual activity worked out at 100% in assay [1]; 109% in assay [2]; 104% in [3]; 107% in [4]; 105% in [5]; 108% in assay [6]. Also, the residual activity in assay [7] was 102%; in [8], 102%; in [9], 108%; in assay [10] it was 85%.
For `CCOc1cc2ncnc(Nc3cccc(Br)c3)c2cc1OCC`, the residual activity was 90% in [2]; 89% in assay [3]; 91% in assay [4]; 104% in assay [5]; 86% in assay [6]; 73% in assay [7]. The residual activity in assay [8] was 86%; in assay [9], 100%; in assay [10], 100%.
